About 520 (0.26%) of roughly 200,000 compounds were called active. The full list was thinned out, with actives kept by preference. Unmarked numbers belong to inactive results.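 How the source made its calls: active means tissue-nonspecific alkaline phosphatase inhibition above about 50% at 20 µM in the single-dose screen (limit read from the data); inactive means the rest.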
molecular target: Alkaline phosphatase, tissue-nonspecific isozyme (Homo sapiens) (UniProt P05186); experiment: blockers of alkaline phosphatase TNAP activity – biochemical, luminescent, no phosphate acceptor, uHTS, primary screen (AID 1012); conditions: purified TNAP, CDP-star luminescence, 30 min; at 20 µM; active compounds read high;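 further: 0% = DMSO negative control and 100% = EDTA positive control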
Sequence (P05186 whole entry, looked up): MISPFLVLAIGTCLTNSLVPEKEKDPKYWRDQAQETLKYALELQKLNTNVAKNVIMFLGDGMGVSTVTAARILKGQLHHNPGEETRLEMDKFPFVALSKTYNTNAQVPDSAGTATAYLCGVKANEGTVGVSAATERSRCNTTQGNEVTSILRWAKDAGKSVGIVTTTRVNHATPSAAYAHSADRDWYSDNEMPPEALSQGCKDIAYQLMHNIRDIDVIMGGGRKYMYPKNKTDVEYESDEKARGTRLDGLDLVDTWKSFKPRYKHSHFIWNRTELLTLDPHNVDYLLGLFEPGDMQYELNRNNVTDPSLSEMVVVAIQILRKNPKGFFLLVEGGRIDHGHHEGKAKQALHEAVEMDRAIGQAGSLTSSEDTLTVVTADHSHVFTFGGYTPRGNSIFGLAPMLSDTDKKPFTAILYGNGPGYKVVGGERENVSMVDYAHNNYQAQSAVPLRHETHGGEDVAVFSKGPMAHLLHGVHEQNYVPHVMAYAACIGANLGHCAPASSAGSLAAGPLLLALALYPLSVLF

Structure (SMILES) | inhibition
O=C(Nc1ccc(N2CCOCC2)cc1)c1ccc(-c2ccccc2[N+](=O)[O-])o1 | 8.7%
COC1=CCC2([N+](=O)[O-])CN(CC(=O)O)CC1([N+](=O)[O-])C2 (stereo unspecified) | -11.9%
O=C1COc2ccc(C(=O)COC(=O)C3CC(O)CN3S(=O)(=O)c3ccc(Cl)cc3)cc2N1 (stereo unspecified) | -11.9%
CCCCC(CC(C)O)c1n[nH]c(=S)n1-c1ccccc1 (stereo unspecified) | -23.2%
O=C(c1ccc(OC2CCN(Cc3ccccn3)CC2)cc1)N1CCCCCC1 | -6%
CC(=O)c1ccc(NC(=O)CSC(=S)N2CCCC2)cc1 | -5.7%
O=C(NCCc1ccccc1)C1CCC(Cn2c(=O)c3ccccc3n(Cc3cccnc3)c2=O)CC1 (stereo unspecified) | -0.3%
COc1cccc(N(C(=O)C2COc3ccccc3O2)C(C(=O)NC2CCCCC2)c2ccc(O)cc2)c1 (stereo unspecified) | 0.9%
CC1CCN(CC(=O)c2c[nH]c3ccccc23)CC1 | -9.1%
COCCCN(C(=S)Nc1c(C)cc(C)cc1C)C(C)c1ccncc1 (stereo unspecified) | -17.6%
CCCOc1ccccc1-c1nc(SCCC(=O)O)n[nH]1 | 8.1%
CNc1ccc(SC#N)cc1 | -10.5%
COc1ccc(NC(=O)COC(=O)c2ccncc2)c(OC)c1 | -9.8%
CC(C)c1ccc(Nc2nnc(SCC(=O)c3nnc(-c4ccccc4)o3)s2)cc1 | -1.3%
CC(C)(C)C1CCC(=NNC(=O)c2ccc(Br)o2)CC1 (stereo unspecified) | 4.2%
Cn1cccc1/C=C1\SC(=O)N(CC(=O)Nc2ccc(F)cc2)C1=O | -0.3%
CCOc1cc(/C=C(/C#N)c2ccc(Cl)cc2)cc(Cl)c1OCC(=O)O | -8.1%
COc1ccccc1-c1nc(SC)n[nH]1 | 63.7% (active)
Cc1cc(C(=O)COc2ccccc2[N+](=O)[O-])c(C)n1-c1cccc(S(=O)(=O)N2CCOCC2)c1 | -9.7%
N/C(=N\OC(=O)c1ccc2c(c1)OCO2)c1ccc(Br)cc1 | -7%
CN(C)CCCN1C(=O)CSC1c1ccc([N+](=O)[O-])cc1 (stereo unspecified) | -4.5%
Cc1n[nH]c(C)c1S(=O)(=O)N1CCCC(C(=O)NCC2COc3ccccc3O2)C1 (stereo unspecified) | 51.6% (active)
Cc1cccc(NC(=S)NCCc2ccc(F)cc2)c1C | -8.2%
O=C(/C=C/c1ccc(F)cc1)Nc1cccc(S(=O)(=O)Nc2cccc(C(F)(F)F)c2)c1 | -9.4%

Structure (SMILES) | inhibition
CCN(c1ccccc1)S(=O)(=O)c1ccc2[nH]c(=O)[nH]c2c1 | 64.9% (active)
Cc1[nH][nH]c(=O)c1C(c1ccc2c(c1)OCO2)c1c(C)[nH][nH]c1=O | 45.5%
O=C(COC(=O)/C=C/c1cn(-c2ccccc2)nc1-c1cccnc1)Nc1ccc(Cl)cc1Cl | -8.8%
CC1=NN(c2ccccc2)C(=O)C1C(=O)c1ccc([N+](=O)[O-])cc1 (stereo unspecified) | -4.4%
CCOc1ccc2nc(C(=O)N3CCCC(C)C3)sc2c1 (stereo unspecified) | 1.7%
COCCn1c(N)c(N(Cc2ccccc2)C(=O)C2CCCCC2)c(=O)[nH]c1=O | -0.9%
O=C(CSc1nnc(C2CC2)n1Cc1ccccc1)Nc1cccnc1Cl | -1.5%
O=C(CSc1nc(O)c(Cc2ccccc2)c(=O)[nH]1)Nc1nc2c(s1)CCCC2 | -7.1%
Cc1ccc(NC(=O)c2sccc2C)cc1[N+](=O)[O-] | -4.3%
CC(C)C(=O)Nc1ccc2c3c(cccc13)CC2 | -18%
C=CCN(Cc1nc(-c2cc(OC)c3c(c2)OCO3)oc1C)C1CCS(=O)(=O)C1 (stereo unspecified) | -9.3%
COc1ccc(N2CCN(c3ccc([N+](=O)[O-])nc3)CC2)cc1 | -7.2%
O=C(Cn1c2[n+](c3ccc(C(F)(F)F)cc31)CCCCC2)Nc1c(F)cccc1F | -6.3%
Cc1ccc(CN2CCN(Cc3cn(C)nc3-c3ccccc3)CC2CCO)o1 (stereo unspecified) | -8.9%
Cc1cc(NC(=O)CN2C(=O)NC(C)(CCc3ccccc3)C2=O)no1 (stereo unspecified) | -3%
Cc1cs/c(=N\N=C\c2ccc(O)cc2)n1Cc1ccco1 | -18.1%
COc1ccc(S(=O)(=O)NCC2CCCN(C(=O)c3occc3C)C2)cc1 (stereo unspecified) | -4.9%
CCN(CCn1cccn1)Cc1nc(-c2ccc(C(=O)OC)cc2)no1 | 2.4%
O=C(CO/N=C/c1ccc(OC(F)F)cc1)NCc1ccc(F)cc1 | 2.4%
CCCc1[nH]nc2c1C(c1ccc(Br)s1)C(C#N)=C(N)O2 (stereo unspecified) | 1.9%
O=C(NCc1ccc(F)cc1)C(c1ccccc1)N(C(=O)c1csnn1)C1CC1 (stereo unspecified) | -11.9%
O=C(COC(=O)c1cnccn1)Nc1cccc2ccccc12 | -10%
COc1ccc(OC)c(S(=O)(=O)Nc2cccc(-c3ccc4nncn4n3)c2)c1 | -5.3%
COc1ccc(N2C(=O)C(O)C2c2ccc(C)cc2)cc1 (stereo unspecified) | -8.2%

Structure (SMILES) | inhibition
Cc1ccc(C(=O)NC(=S)Nc2ccc3[nH]c(=O)[nH]c3c2)cc1C | -9.4%
COc1cc(N/C=C2\CC(=O)NC(C)=C2C#N)cc(OC)c1OC | -1.1%
COc1ccccc1C1=Nc2cccc3cccc(c23)N1 | -4.6%
CCC(C(=O)Nc1ccc2c(c1)OCCO2)c1ccccc1 (stereo unspecified) | -22.2%
CC(C)Cc1nn2c(=O)cc(O)nc2s1 | -13.8%
O=C(NCc1ccccc1)C1CCCN(S(=O)(=O)c2cccs2)C1 (stereo unspecified) | -5.5%
COc1ccc(/C=N/NC(=O)c2ccncc2)cc1CN1CCCc2ccccc21 | -28.5%
O=C(C(=O)N1CCc2ccccc2C1)N1CCc2ccccc2C1 | -5.7%
CC(=O)N1C(C)c2ccccc2C(C)(C)CC12CCCCC2 (stereo unspecified) | 2.5%
CCS(=O)(=O)n1nc(-c2ccc(OC)cc2)nc1SC | 66% (active)
O=C(NNC(=S)NC1CCCCC1)c1ccccc1Cl | -122%
Clc1ccc(-c2cc(C3CCNCC3)[nH]n2)c(Cl)c1 | 80.1% (active)
COc1ccc(Cn2c(-c3ccc(Cl)cc3)c[n+]3ccccc23)cc1 | -2.5%
C/C(CC(=O)N1CCN(C=O)CC1)=N\NC(=O)c1ccc(Br)cc1 | 0.3%
CC(C)C1N=C2c3ccccc3N=C(SCC(=O)c3ccc(O)c(O)c3)N2C1=O (stereo unspecified) | 93.7% (active)
O=C(Cc1c[nH]c2ccccc12)N/N=C/c1cccc(F)c1 | -1%
Cc1ccc(S(=O)(=O)N2CCN(C(=O)c3cccs3)CC2)cc1 | -7.6%
CCCC(c1nnnn1C(C)(C)C)N1CCN(Cc2ccccc2)CC1 (stereo unspecified) | -1.2%
O=C(CN1CCSCC1)N/N=C/c1ccc(Cl)cc1 | -4.4%
O=C(Nc1ccccc1C(=O)N1CCOCC1)c1ccc(CSc2ccccc2)cc1 | -8.4%
CCOC(=O)C1(CCOC)CCN(Cc2ccc(C(=O)OC)cc2)CC1 | -7%
O=C(O)CCn1c(SCc2cc(=O)n3ccccc3n2)nc2ccsc2c1=O | -2.2%
Cc1ccc(NC(=O)C2CCCN(S(=O)(=O)c3c(C)noc3C)C2)c(C)c1 (stereo unspecified) | -3.2%
COc1ccc(N2C(=O)CC(Nc3ccc(F)cc3)C2=O)c([N+](=O)[O-])c1 (stereo unspecified) | -5.2%

Structure (SMILES) | inhibition
O=S(=O)(NCCc1ccncc1)c1ccccc1 | -12%
COc1ccccc1Cn1c(C)nnc1-c1cnn(C)c1N | -14%
COc1ccc(/C=C2\SC(=N)N(c3ccc(F)cc3)C2=O)cc1 | -8%
NS(=O)(=O)c1ccc(NC(=S)NC(=O)c2cccnc2)cc1 | -3.6%
NNC(=O)c1ccc(Cl)cc1Cl | -3.9%
CC(=O)NC(Cc1ccccc1)C(=O)NC1CCN(c2ncccc2[N+](=O)[O-])CC1 (stereo unspecified) | -1.2%
O=C(CSC1=Nc2ccccc2C2=NC(CC(=O)NCc3ccco3)C(=O)N12)NCc1ccco1 (stereo unspecified) | -27.8%
COc1ccc(-c2noc(CN(C)S(=O)(=O)c3ccc(C)cc3)n2)cc1 | -8.5%
CCOc1ccc(C(=O)NC2CCN(CC(=O)NCc3cccs3)CC2)cc1 | -4.7%
Cc1c(CCOC(=O)CC23CC4CC(CC(C)(C4)C2)C3)sc[n+]1Cc1ccc([N+](=O)[O-])cc1 | -6.1%
COc1ccc(C2=NN(c3ccccc3)C(c3cccs3)C2)cc1 (stereo unspecified) | -20.3%
CC(NC(=O)C(=O)NN=C1CCC(C(C)(C)C)CC1)c1ccccc1 (stereo unspecified) | -15%
CC1=CC2=NC(=O)CC(C)(C(=O)N(CC(=O)NC(C)(C)C)Cc3ccccc3)N2C=C1 (stereo unspecified) | -13%
CN(c1ccccc1)S(=O)(=O)c1ccc(Cl)c(C(=O)OCC(N)=O)c1 | -4.4%
CS(=O)(=O)n1nc(-c2ccccc2)nc1NCc1ccco1 | -1.5%
CC(Oc1ccccc1)C(=O)Nc1oc(-c2ccco2)c(-c2ccco2)c1C#N (stereo unspecified) | -18.5%
NS(=O)(=O)c1ccc(NC(=S)NC(=O)c2cccc(Br)c2)cc1 | 57.3% (active)
S=c1[nH]nc(-c2cccs2)n1/N=C/c1cccs1 | 36.2%
O=C1CSC(c2ccccc2)N1c1nc(-c2ccc(Cl)cc2Cl)cs1 (stereo unspecified) | -10%
O=C(Cn1c(N2CCN(C/C=C/c3ccccc3)CC2)nc2ccccc21)c1ccccc1 | 5.4%
COc1ccc(NC(=O)c2cc3nc(-c4ccccc4)cc(C)n3n2)cc1OC | -14.7%
N#C/C=C(/c1ccc(F)cc1)N1CCOCC1 | -8.3%
CCCc1nc(SCC(=O)Nc2ccc(S(=O)(=O)N(C)C)cc2)c2ccccc2n1 | 17.6%
CCN(c1ccccc1)S(=O)(=O)c1cccc(C(=O)O)c1 | -2.9%

Reference: PubChem BioAssay AID1012 (Sanford-Burnham Center for Chemical Genomics, 2008)
